# The campaign covered roughly 310,000 compounds. About 14,000 (4.5%) showed an effect of 50% or more. The effect is printed as a negative number. The sample holds strong results, similar compounds and a random draw of the others, so the mix is not that of the screen.
# Target: human ether-à-go-go-related gene (hERG) potassium channel (human, UniProt Q12809)
# Test: primary screen, population patch clamp on CHO cells stably expressing hERG; higher = less effect of the substance
# Description: Briefly, Chinese hamster ovary (CHO) cells stably expressing the hERG channel were dislodged from tissue culture flasks and dispensed into PPC plates. […] During the recording, background leak currents were estimated by a 100 ms step to -80 mV from an initial holding potential of -70 mV and subtracted from the subsequent current measurement. The campaign was conducted in two phases using slight differences in recording protocol. In the first phase, the initial voltage pulse used a 100 ms step to -30 mV from a holding potential of -70 mV, a 2 s conditioning step to +25 mV, and a 2 s test step to -30 mV. During the second phase of the screen, the potential during the conditioning step was raised to +45 mV. In both phases of the campaign, a secondary voltage pulse was applied using the same parameters as the second phase initial pulse. The initial and secondary pulses were applied in the absence of compound, and upon application of 1 μM and 10 μM test concentrations. […]
# 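Note: peak tail current of the secondary pulse compared with the same well before compound.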
# human ether-à-go-go-related gene (hERG) potassium channel, sequence (Q12809 whole entry, looked up): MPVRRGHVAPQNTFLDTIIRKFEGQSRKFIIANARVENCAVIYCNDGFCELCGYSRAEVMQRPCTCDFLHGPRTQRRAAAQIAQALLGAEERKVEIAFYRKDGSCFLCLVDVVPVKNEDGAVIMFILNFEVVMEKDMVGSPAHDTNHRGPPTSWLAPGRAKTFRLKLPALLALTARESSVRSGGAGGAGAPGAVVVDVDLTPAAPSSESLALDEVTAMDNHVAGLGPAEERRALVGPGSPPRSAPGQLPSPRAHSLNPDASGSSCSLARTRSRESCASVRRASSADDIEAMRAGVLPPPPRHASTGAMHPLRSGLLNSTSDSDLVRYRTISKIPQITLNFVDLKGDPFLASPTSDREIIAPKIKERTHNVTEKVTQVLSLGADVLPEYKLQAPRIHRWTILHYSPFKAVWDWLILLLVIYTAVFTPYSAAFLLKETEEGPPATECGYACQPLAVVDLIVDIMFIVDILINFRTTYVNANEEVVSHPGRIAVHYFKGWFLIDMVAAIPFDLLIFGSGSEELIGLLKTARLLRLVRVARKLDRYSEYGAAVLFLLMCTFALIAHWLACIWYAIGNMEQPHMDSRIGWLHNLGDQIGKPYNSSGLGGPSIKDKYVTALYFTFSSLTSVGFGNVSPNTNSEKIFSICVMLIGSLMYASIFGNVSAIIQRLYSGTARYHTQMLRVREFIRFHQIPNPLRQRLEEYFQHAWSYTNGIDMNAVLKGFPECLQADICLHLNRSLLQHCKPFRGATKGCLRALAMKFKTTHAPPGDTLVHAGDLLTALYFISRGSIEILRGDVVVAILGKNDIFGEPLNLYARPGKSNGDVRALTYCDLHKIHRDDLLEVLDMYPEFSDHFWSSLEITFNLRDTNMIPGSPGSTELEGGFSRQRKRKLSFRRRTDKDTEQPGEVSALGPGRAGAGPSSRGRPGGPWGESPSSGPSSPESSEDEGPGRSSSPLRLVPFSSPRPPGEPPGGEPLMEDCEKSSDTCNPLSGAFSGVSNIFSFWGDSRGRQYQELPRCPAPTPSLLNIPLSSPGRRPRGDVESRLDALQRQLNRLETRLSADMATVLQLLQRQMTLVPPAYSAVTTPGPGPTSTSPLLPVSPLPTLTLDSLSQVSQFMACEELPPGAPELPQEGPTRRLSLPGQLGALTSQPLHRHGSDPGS
row,SMILES,"hERG current change (%, negative = inhibition) at 10uM"
1,Cc1ccc(-n2cc(S(=O)(=O)c3ccc(C)cc3)[nH]c2=O)cc1,4.72%
2,C[C@H](NC(=O)N1CCn2c1nc1ccccc12)C(=O)NCc1ccc(F)cc1,-29.6%
3,O=S(=O)(Cc1ccccc1)Nc1ccc(F)cc1,7.05%
4,O=C(CSc1nnc(-c2ccco2)n1Cc1ccccc1)NC(=O)NCc1ccccc1,-13.3%
5,O=C1CCCc2c1cc(C(=O)NCCCN1CCOCC1)c(=O)n2-c1ccc(Cl)cc1,1.59%
6,C/C(=N\Nc1nc2ccccc2[nH]1)c1ccccn1,-72.8%
7,CN1CCN(C(=O)c2ccc(OCCOc3ccccc3)cc2)CC1,-9.69%
8,Cc1csc(NC(=O)c2c(-c3c(F)cccc3Cl)noc2C)n1,-10.9%
9,CC1CCCN(C(=S)Nc2ccc3nc4n(c(=O)c3c2)CCCCC4)C1 (stereo not drawn),-66.1%
10,Cc1ccc(CC(=O)N2CC(C)OC(C)C2)cc1 (stereo not drawn),9.85%
11,O=S(=O)(NC(=NC1CCCCC1)c1ccccc1F)c1ccccc1,10.4%
12,COc1cc(C(=O)NCC2(N3CCCCC3)CCCCC2)ccc1OCC(=O)N1CCOCC1,-3.67%
13,CC(=O)NCCC(=O)N(Cc1ccccc1)c1nc2c(C)cccc2s1,-57.4%
14,O=C(COC(=O)Cc1cn2ccsc2n1)NCc1ccc2c(c1)OCO2,-15.2%
15,C=COCCn1c(=N)n(CCC)c2ccccc21.Cl,-28.3%
16,Cc1ccc(C)c2nc3sc(C(=O)O)cc3cc12,20.9%
17,COCCN(C(=O)c1cccc(N2C(=O)CCC2=O)c1)c1nc(-c2ccc([N+](=O)[O-])cc2)cs1,-50.2%
18,O.Oc1cc(O)c2c(c1)O[C@H](c1ccc(O)c(O)c1)[C@@H](O)C2,17.4%
19,CC(=O)NCC(=O)OC(C)C(=O)Nc1ccc(C(C)=O)cc1 (stereo not drawn),-10.4%
20,CCOC(=O)/C(C#N)=C1\CCCN1CC(N)=S,2.57%
21,CCCCCOC(=O)c1ccccc1C(=O)O,16.1%
22,COc1cc2c(cc1OC)C(c1cccs1)N(C(=O)c1ccncc1)CC2 (stereo not drawn),-66.8%
23,Cc1ccc(S(=O)(=O)C(CCC(=O)c2ccc(Cl)cc2)C(N)=O)cc1 (stereo not drawn),-28.9%

row,SMILES,"hERG current change (%, negative = inhibition) at 10uM"
1,CCOc1nc2cnccc2n(CC(=O)Nc2ccccc2C(=O)OC)c1=O,-1.11%
2,O=C(CNC(=O)c1ccc(-c2ccccc2)cc1)Nc1ccc(S(=O)(=O)Nc2ncccn2)cc1,4.04%
3,Nn1cnnc1SCC(=O)N1CCc2ccccc2C1,-12.8%
4,COc1cccc(NC(=O)NCCCN2CCN(c3ccc(F)cc3)CC2)c1,-73.2%
5,Cc1cc(C)nc(/N=C(\N)N2CCCCCC2)n1,-3.86%
6,COc1cc(/C=N/NC(=S)NCCN2CCOCC2)cc(OC)c1O,12.7%
7,Cc1ccc(C(=O)NNC(=O)CSc2nnc(-c3ccncc3)n2C)cc1,24.9%
8,CCCOc1ccc2oc(=O)c3c(c2c1)CCCN3C(=O)CN1CCc2ccccc2C1,-24.1%
9,CCN(CC)CCSc1nnc2c3cc(F)ccc3n(Cc3ccccc3)c2n1,-77%
10,CCCOc1ccc2oc(=O)c3c(c2c1)CCCN3C(=O)CN1CCN(C(=O)c2ccco2)CC1,-65.3%
11,CCOc1ccc(N2C(=O)CN=C2Nc2ccccc2Cl)cc1,-2.73%
12,CCOc1cc(CNC(CC)CO)ccc1OCC(=O)Nc1cccc(C(F)(F)F)c1 (stereo not drawn),-68.3%
13,O=S(=O)(c1ccccc1)c1nc(-c2ccccc2)oc1N1CCCC1,8.44%
14,COc1ccc(N(CC(=O)Nc2ccc(C)cn2)S(=O)(=O)c2c(C)noc2C)cc1,-24.8%
15,OCCC1CN(Cc2cccc3nonc23)CCN1C1CCCCC1 (stereo not drawn),-5.74%
16,CCCn1c2ccccc2c2cnn(CC(=O)NCCCN3CCCCC3)c(=O)c21,-53.4%
17,N=c1c(C(=O)NC2CCCCC2)cc2c(=O)n3ccccc3nc2n1CC1CCCO1 (stereo not drawn),-74.9%
18,Nc1nnc(SCCCC(=O)c2ccc(Br)cc2)s1,26.5%
19,CN1CCN(C(=O)/C(=C/c2ccco2)NC(=O)c2ccccc2)CC1,-67.6%
20,Cc1cc(C)c(NC(=O)C2CCN(C(=O)c3ccco3)CC2)c(C)c1,19.9%
21,O=C1CCCC2=C1C(c1cccnc1)Nc1ccccc1N2 (stereo not drawn),5.41%
22,Cc1ccc2oc(=O)cc(CN3CCN(C/C=C/c4ccccc4)CC3)c2c1,-76.9%
23,CS(=O)(=O)Nc1ccc(C2=NN(S(C)(=O)=O)C(c3ccc4nccnc4c3)C2)cc1 (stereo not drawn),-32.8%

row,SMILES,"hERG current change (%, negative = inhibition) at 10uM"
1,CCc1ccc(C(=O)NNC(=O)c2ccc3c(=O)n4c(nc3c2)CCC4)cc1,5.5%
2,Cc1ccn2cc(-c3cccc(NC(=O)C(C)C)c3)nc2c1,3.3%
3,CS(=O)(=O)c1cccc(C(=O)N(CCc2ccccc2)Cc2cccs2)c1,-48.6%
4,COc1ccccc1NC(=S)N(Cc1cccnc1)Cc1ccco1,-33.6%
5,O=C(C1CCCN(S(=O)(=O)c2ccc(Cl)cc2)C1)N1CCCC1 (stereo not drawn),-19%
6,Cn1c(NC(=O)c2cc(Br)ccc2Cl)cc(=O)n(C)c1=O,1.62%
7,O=C(Cn1nnc2ccccc2c1=O)Nc1cc(C(F)(F)F)ccc1N1CCOCC1,-14.5%
8,O=C(CCn1nc(-c2ccccc2)ccc1=O)N1CCN(c2ccccn2)CC1,-53.1%
9,Nc1c2c(nc3ccn(Cc4ccccc4)c(=O)c13)CCC2,-66%
10,O=C1c2ccccc2C(=O)N1CC(O)COCc1ccccc1 (stereo not drawn),19.4%
11,CCCC(Oc1ccc(Br)cc1)c1nc2c3cc(OC)c(OC)cc3nc(=S)n2[nH]1 (stereo not drawn),14.5%
12,COc1ccc(-c2n[nH]c3c2CN(C(=O)c2ccc(OC)c(OC)c2)CC3)cc1,-15.5%
13,Cc1ccc(C(=O)N/C(=C\c2ccc(-c3ccc(Br)cc3)o2)C(=O)NCCCN(C)C)cc1,-80.3%
14,Cc1ccc(S(C)(=O)=O)cc1C(=O)N1CC(C(N)=O)Oc2ccccc21 (stereo not drawn),15.6%
15,O=C(Nc1ccc2oc(=O)ccc2c1)c1cc([N+](=O)[O-])ccc1N1CCOCC1,-41.8%
16,COc1ccc(C2CC(c3ccc(OC)c(OC)c3)=NN2C(=O)c2ccccc2)cc1 (stereo not drawn),9.33%
17,O=S(=O)(/N=C(/NC(=S)Nc1ccccc1)c1ccccc1)c1ccc(Cl)cc1,18.9%
18,CCC(C)c1ccc(NC(=O)CSc2nncn2N)cc1 (stereo not drawn),-27.5%
19,COC(=O)C1=CN(CCCN2CCCC2=O)C=C(C(=O)OC)C1c1ccccc1C(F)(F)F,-57.1%
20,COc1cccc(NC(=O)Cn2c(CCC(=O)O)ccc2-c2cccs2)c1,12.4%
21,COc1cc2nc(SCC(=O)c3ccc(Br)cc3)n3nc(C)nc3c2cc1OC,-17.7%
22,O=C(O)COc1cccc(/C=C2/SC(=S)N(Cc3ccccc3)C2=O)c1,0.27%
23,CC(C)(C)n1nnnc1C(c1cccs1)N1CCN(Cc2ccc3c(c2)OCO3)CC1 (stereo not drawn),-19.4%

row,SMILES,"hERG current change (%, negative = inhibition) at 10uM"
1,CCc1ccc(C(O)(CNCc2ccccc2)c2ccccc2)cc1 (stereo not drawn),-41.6%
2,COc1ccccc1N1CCN(CC(O)COCCOc2ccc(Br)cc2)CC1.Cl (stereo not drawn),-58.8%
3,CCCCC1=CC2=CC(=O)C(C)(OC(=O)CC)C(=O)C2=CN1CCc1ccccn1 (stereo not drawn),-4.43%
4,Cc1cccc(NC(=O)c2cc(NC(=O)c3ccco3)ccc2Cl)n1,-29.1%
5,CCc1ccccc1OCCCCN1CCCC1.O=C(O)C(=O)O,-40%
6,CC1(C)CC2CC(C)(CN2C(=O)C23CCC(C)(C(=O)C2)C3(C)C)C1 (stereo not drawn),-4.28%
7,CC1(C)CC(=O)C2=C(C1)NC(=O)CC2c1cc(F)ccc1F (stereo not drawn),-21.6%
8,COCCN1Cc2cccc(C(=O)N3CCN(c4cc(C)ccc4C)CC3)c2C1=O,-16.5%
9,O=C(CCCc1nc(-c2ccc(Cl)cc2)no1)Nc1cccnc1,-24.6%
10,Clc1ccc(CSc2nnc3c(n2)[nH]c2ccccc23)cc1,-1.62%
11,c1coc(CSc2ncnc3c2oc2ccccc23)c1,13.9%
12,CCOC(=O)C(=CNc1cc(C)ccc1-n1cccc1)C(=O)OCC,2.05%
13,CCC(=O)c1ccc(OCC(=O)Nc2cc(S(=O)(=O)N3CCCCC3)ccc2OC)cc1,-19.8%
14,O=C(Nc1ccc2c(c1)OCCO2)C1CCCN(S(=O)(=O)Cc2ccccc2)C1 (stereo not drawn),-11%
15,CCN(CC)C(=O)Cn1cc(C(=O)C(=O)N2CCN(c3ccccc3)CC2)c2ccccc21,-0.908%
16,Cc1ccc(C(C2=C(O)CC(C)(C)CC2=O)C2C(=O)CC(C)(C)CC2=O)s1 (stereo not drawn),14.9%
17,CCCCNC(=O)CC1N=C2c3ccccc3N=C(SCC(=O)Nc3cccc(OC)c3)N2C1=O (stereo not drawn),-10.6%
18,CCC(=O)Nc1ccccc1C(=O)OCc1ccc(C(=O)c2ccccc2)cc1,-16.1%
19,Cc1ccc(CSCC(=O)N2CCN(c3ccccc3)CC2)cc1,-9.06%
20,Cc1cc(C)n(-c2cc(N3CCN(C(=O)c4ccccc4C)CC3)ccc2[N+](=O)[O-])n1,-52.7%
21,CCCCCNc1nc(N2CCCC2)c2c(c1C#N)CCN(C)C2,-72.8%
